The record followed here is PubChem BioAssay (Tox21).

Several values for one entry are separate records, joined by “and”; a condition that tells them apart may be missing. Equal values may be shown once. Inconclusive results are not listed. Entries that show only a call come without a potency. Where a structure was tested more than once in an assay, its records may differ in their call. Activity calls are given as the source filed them. The call rests on the fitted dose curve; in most records, active means well fitted cell-killing curve with a large enough effect in the repeat runs; inconclusive means weak or mixed curves, or effect the other way; inactive means flat fitted curve, though single readings scatter.
Potency means the concentration at half of the fitted maximal effect.

A short description of this experiment: qHTS assay to identify small molecule antagonists of the androgen receptor (AR) signaling pathway using the MDA cell line in the presence of 0.5 nM R1881 - cell viability counter screen (AID 1259242). Further: nearly all actives have a fitted effect of over 45% in size. The following applies: MDA-kb2 viability, CellTiter-Fluor protease fluorescence, 16 h; series mostly up to 92.4 µM. The source says:
U.S. Tox21 Program National Center for Advancing Translational Sciences [NCATS] NIH Chemical Genomics Center [NCGC] U.S. Environmental Protection Agency [EPA] National Institutes of Environmental Health Sciences [NIEHS] National Toxicology Program [NTP] U.S. Food and Drug Administration [FDA] Tox21 Assay Overview: Androgen receptor (AR) is an important member of the nuclear receptor family. Its signaling plays a critical role in AR-dependent prostate cancer and other androgen related diseases. Considerable attention has been given in the past decades to develop methods to study and screen for the environmental chemicals that have the potential to interfere with metabolic homeostasis, reproduction, developmental and behavioral functions. Therefore AR binding assay for screening androgen antagonists can be used to identify potential endocrine disruptors. MDA-kb2 cells (from ATCC, deposited by Wilson et al.) were used to screen for AR inhibitors against Tox21 compound libraries. These cells are human breast carcinoma cells that were stably transfected with a luciferase reporter gene under control of the MMTV promoter that contains response elements for both androgen receptor (AR) and glucocorticoid receptor (GR). The current screening for identification of AR inhibitors against Tox21 libraries used lower concentration of (0.5 nM) R1881 as a stimulator. The cytotoxicity of the Tox21 compound libraries against MDA-kb2 cell line was tested by measuring live-cell protease activity using CellTiter-Fluor assay in the same wells.
Tox21 Assay Protocol Summary: MDA-kb2 cells (cells cultured without CO2) were dispensed at 3,000 cells/well in 4 uL of culture medium into white wall/solid-bottom 1536-well plates (Corning Life Sciences, Corning, NY) using a Multidrop Combi (ThermoFisher Scientific, Waltham, MA) dispenser. After the assay plates were incubated at a 37C and 0% CO2 for 5 hr, 23 nL of compounds dissolved in DMSO, positive controls or DMSO only was transferred to the assay plate by a Pintool station (Kalypsys, San Diego, CA). The transfer of compounds was followed by the addition of 1 uL of 0.5 nM (final concentration) agonist (R1881)/culture medium using a Flying Reagent Dispenser (FRD, Aurora Discovery, San Diego, CA). The plates were incubated at 37C and 0% CO2 for 16 hr. For cytotoxicity assay, 1 uL of CellTiter-Fluor reagent (Promega Corporation, Madison, WI) was added to each well using the FRD and after 30 min incubation at 37C and 0% CO2, The fluorescence intensity was measured using ViewLux plate reader (PerkinElmer, Shelton, CT).
(qHTS replaces the single test concentration by a dilution series.)
In the case of `NC(N)=NC(=O)Cc1c(Cl)cccc1Cl`, the Potency result was “inactive”.

Regarding `CC[C@@H](N)CO`, the Potency entry is “inactive”.

For the molecule `CC(C)(c1ccccc1)c1ccc(Nc2ccc(C(C)(C)c3ccccc3)cc2)cc1`, the Potency result was “inactive”.

In the case of `CCOc1ccccc1C(N)=O`, the Potency entry is “inactive”.

Turning to `CCC(CO)(CO)COCC(CC)(CO)CO`, the Potency result was “inactive”.

Consider `CC(C)CCOC(=O)c1ccc(N(C)C)cc1`, for which the Potency result is “inactive”.

For the molecule `Nc1cc(Cl)c(-c2cc(Cl)c(N)cc2Cl)cc1Cl`, the Potency entry was “inactive”.

`CC(N)=O`: the Potency result is “inactive”.

Consider `O=C(O)c1cn(-c2ccc(F)cc2)c2cc(N3CCNCC3)c(F)cc2c1=O`, for which the Potency result was “inactive”.

Regarding `CCC(C)(C)C(=O)O[C@H]1C[C@@H](C)C=C2C=C[C@H](C)[C@H](CC[C@@H]3C[C@@H](O)CC(=O)O3)[C@H]21`, the Potency result is “inactive”.

On to `Nc1nc2ccccc2[nH]1`, for which the Potency result was “inactive”.

For `CCC(C)(Oc1ccc(C2(c3ccc(OC(C)(CC)C(=O)O)cc3)CCCCC2)cc1)C(=O)O` (stereo not given), the Potency entry is “inactive”.

With `C1COC(NC(C2CC2)C2CC2)=N1`, the Potency result is “inactive”.

`CC1COC(=O)O1` (stereo not given): the Potency entry was “inactive”.

For `CC(=O)OCC1=C(C(=O)O)N2C(=O)[C@@H](NC(=O)Cc3cccs3)[C@H]2SC1`, the Potency entry was “inactive”.

As to `Cc1ccnc2c1NC(=O)c1cccnc1N2C1CC1`, the Potency result is “inactive”.

In the case of `Cc1cc(OCCOCC[N+](C)(C)Cc2ccccc2)ccc1C(C)(C)CC(C)(C)C`, the Potency was 43 µM (active) and 26.6 µM (active).

`c1cnc2cc3c(cc2n1)C1CNCC3C1`: the Potency entry was “inactive”.

Turning to `CCCCCC(=O)O[C@]1(C(C)=O)CC[C@H]2[C@@H]3CCC4=CC(=O)CC[C@]4(C)[C@H]3CC[C@@]21C`, the Potency is 43 µM (active).

On to `COC(c1ccccc1)(c1ccccc1)[C@H](Oc1nc(C)cc(C)n1)C(=O)O`, for which the Potency entry was “inactive”.

Turning to `O=C(Cl)c1cccc(C(=O)Cl)c1`, the Potency result is “inactive”.

Take `CCCOC(=O)c1cc(O)c(O)c(O)c1`: the Potency result is “inactive”.

Turning to `O=C(Oc1ccccc1)c1ccccc1O`, the Potency entry is “inactive”.

Turning to `OCC(CO)N[C@H]1C[C@](O)(CO)[C@@H](O)[C@H](O)[C@H]1O`, the Potency result was “inactive”.

As for `O=C1CC2(CCCC2)CC(=O)N1CCCCN1CCN(c2ncccn2)CC1`, the Potency entry was “inactive”.

As to `CC(COc1ccccc1)N(CCCl)Cc1ccccc1` (stereo not given), the Potency was 55 µM (active) and inactive.

For `CC(C)(C)NCC(O)c1cc(O)cc(O)c1` (stereo not given), the Potency entry was “inactive”.

In the case of `CCCCC/C=C/CC1CC(=O)OC1=O` (stereo not given), the Potency result was “inactive”.

Regarding `CC(C)CCCCCCc1ccc(O)cc1`, the Potency is 6.98 µM (active) and inactive.

As for `O=Cc1ccc(Cl)cc1`, the Potency entry is “inactive”.

On to `OCCN1CCNCC1`, for which the Potency result is “inactive”.

With `O=C1NCC2(CCN(CCc3ccccc3)CC2)O1`, the Potency entry was “inactive”.

On to `O=S(=O)(O)c1ccc2nc(-c3ccccc3)[nH]c2c1`, for which the Potency entry was “inactive”.

Consider `c1ccc2n[nH]nc2c1`, for which the Potency result was “inactive”.

For `CCOc1ccc2c(c1)C(C)=CC(C)(C)N2`, the Potency result was “inactive”.

As for `COc1ccc(COC(C)=O)cc1`, the Potency entry is “inactive”.

`COc1nc(C)nc(Cl)c1NC1=NCCN1`: the Potency result is “inactive”.

As for `C=C(C)C1CC=C(C)C(OC(C)=O)C1` (stereo not given), the Potency entry is “inactive”.

As for `O=C(OCc1ccccc1)c1ccc(O)cc1`, the Potency result was “inactive”.

Turning to `O=C(O)Cn1cnnn1`, the Potency entry is “inactive”.
